# TDP1 cell noCPT – qHTS for Inhibitors of human tyrosyl-DNA phosphodiesterase 1 (TDP1): qHTS in cells in absence of CPT | DT40 Tdp1-/- hTDP1 cells, no CPT, ATP luminescence, 48 h | Potency, µM (series often up to 46.2 µM), for the others: at the highest dose activity change, negative = growth inhibition, usual class: inhibitors | 420,000 tested, 15% active | AID 686978, 2013; note: potency is the fitted concentration of half-maximal effect; nearly all actives have a fitted effect of over 55% in size
#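 Camptothecin absent (DMSO only). Human TDP1-complemented DT40 knockout cells, 400 cells/well, 37 °C for minimum 48 hr; ATP measured via CellTiter-Glo, 30 min dark incubation, luminescence.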
# HT1080NT lethal – qHTS for induction of synthetic lethality in tumor cells producing 2HG: qHTS for the HT-1080-NT fibrosarcoma cell line; AID 686970, 2013; Potency, µM (doses to about 46.1 µM), without a hit: at the top dose activity, negative = less viability, most hits filed as cytotoxic; HT-1080-NT fibrosarcoma viability, CellTiter-Glo ATP luminescence, 48 h; 360,000 tested, 1.6% active;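 note: NT is the 2HG producing partner of a matched IDH1 knockdown line; potency is the fitted concentration of half-maximal effect; 0% = DMSO-treated cells and -100% = media-only wells without cells; nearly all actives have a fitted effect of over 55% in size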
#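 Compounds were tested in concentration-response format on HT-1080-NT cells for 48 hours at 37 degrees C. Cell viability came from CellTiter-Glo luminescence; curves were classified by r2, response magnitude and activity.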
# uPA surface inh – qHTS for Inhibitors of Cell Surface uPA Generation | AID 540303, 2011 | cell surface uPA generation assay, qHTS | Potency, µM (titrated, usually from 38.3 µM), for the others: top-dose activity change, negative = inhibition, usual class: inhibitors | 330,000 tested, 0.31% active; active = well fitted inhibition curve with a large enough effect; inconclusive = small, poorly fitted or top-dose-only effect; inactive = no such curve, though single readings can be large or run the other way; tested in mouse RAW 264.7 cells; note: potency is the fitted concentration of half-maximal effect; nearly all actives have a fitted effect of over 55% in size
# HT1080 IDH1KD tx – qHTS for induction of synthetic lethality in tumor cells producing 2HG: qHTS for the HT-1080-IDH1KD cell line; 360,000 tested, 2% active; Potency, µM (doses to about 46.1 µM), for the others: top-dose activity, negative = toxicity, hits mostly cytotoxic; HT-1080 IDH1 knockdown viability, ATP luminescence, 48 h;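 note: potency is the fitted concentration of half-maximal effect; 0% = DMSO wells and -100% = cell-free medium wells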
#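 Knockdown cells (IDH1KD HT-1080) received compounds 2 h after plating at 750 cells/well and were kept 48 h at 37 °C in 5% FBS RPMI. A CellTiter-Glo luminescence read gave % activity for curve fitting.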
# IL1B secr inh – qHTS for Inhibitors of Inflammasome Signaling: IL-1-beta AlphaLISA Primary Screen | activity change, % at 57.5 µM | THP-1 LPS/ATP IL-1B secretion, AlphaLISA, 16 h; stronger effect = lower value | 360,000 tested, 4.7% active; in the data active = activity change below about -50%; inconclusive = mostly about -30% to -49%
#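 Secreted IL-1B measured by AlphaLISA bead assay after 16 h compound exposure of THP-1 cells; compounds (final up to 57.5 uM) added 1 h before LPS (250 ng/mL) and ATP (1.25 mM) stimulation; lower signal means less secretion.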
# TDP1 cell CPT – qHTS for Inhibitors of human tyrosyl-DNA phosphodiesterase 1 (TDP1): qHTS in cells in presence of CPT | 420,000 tested, 12% active | AID 686979, 2013 | Potency, µM (series often up to 46.2 µM), inactives show at the highest dose activity change, negative = growth inhibition, actives largely listed as inhibitors | chicken DT40 Tdp1-/-;hTDP1 cells + 20 nM CPT, ATP luminescence, 48 h; note: potency is the fitted concentration of half-maximal effect; nearly all actives have a fitted effect of over 55% in size
#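 Chicken DT40 Tdp1-/- cells complemented with human TDP1, 400 cells/well, exposed to compounds plus 20 nM camptothecin for at least 48 h at 37 C; viability read as ATP content by CellTiter-Glo luminescence.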
# Active calls of the source: *; u = inconclusive; x = not tested or not shown. The list is not random: actives were taken first. Their share in the collection is about 19%. Unless noted, calls come from the whole dose curve; as a rule, active = well fitted curve in the direction sought with a large enough effect; inconclusive = small, poorly fitted or top-dose-only effect, or another doubt; inactive = no such curve, though single readings can be large; an effect the other way counts as inactive or inconclusive. Unless noted, % is set by controls: 0 for no effect and ±100 for the full control effect.
SMILES,TDP1 cell noCPT,HT1080NT lethal,uPA surface inh,HT1080 IDH1KD tx,IL1B secr inh,TDP1 cell CPT
Cc1cccc(C(=O)NCCc2ccccc2)c1,u,-1.6%,2.2%,18.9%,4.9,-12.4%
O=C(COC(=O)c1ccc(=O)[nH]c1)Nc1cccc(S(=O)(=O)N2CCOCC2)c1,-4.3%,-0.6%,0.7%,-2.0%,0.9,-10.0%
COCCn1c(SCC(=O)Nc2ccc(C)cc2)nc2c(oc3ccccc32)c1=O,-29.9%,9.7%,-9.7%,10.2%,23.0,-21.7%
OCC1(Cc2ccccc2Cl)CCN(C/C=C/c2ccccc2)CC1,18.4µM*,-10.1%,-1.4%,-15.7%,0.0,u
CCCCN1C(=O)C(C#N)CC2=C1CC(C)(C)CC2=O (stereo not given),-5.2%,1.7%,6.0%,4.2%,4.9,-4.0%
CCCCCCCCN1C(=O)[C@H](CC(=O)N2CCC(c3ccccc3)CC2)C[C@@]2(C(=O)OC)CCCCC=C12,18.4µM*,-1.8%,x,-12.7%,-18.4,u
CC1(C)CC(=O)c2cnc3c(C#N)cnn3c2C1,5.0%,4.3%,-8.8%,-4.1%,-6.8,1.4%
CC(C)c1ccc(N2C(=NC(=O)C3CC3)SC3CS(=O)(=O)CC32)cc1 (stereo not given),4.6%,-4.1%,-0.4%,2.9%,31.0,-14.1%
Clc1ccc(-c2nnc(SCc3ccon3)o2)c(Cl)c1,-9.5%,3.4%,u,-8.4%,-11.8,-11.5%
CCCN(CC(=O)Nc1ccccc1C)C(=O)C1CC(=O)N(Cc2ccccc2)C1 (stereo not given),2.1%,2.5%,-14.7%,-4.4%,-3.0,-2.4%
O=C(CNS(=O)(=O)c1ccc(Br)s1)NCCc1ccc(Cl)cc1,u,4.1%,10.3%,-4.2%,-12.0,-15.0%
Cn1c(=O)c2c(SCC(=O)Nc3nccs3)nc(C3CC3)nc2n(C)c1=O,18.4µM*,23.9%,1.1%,17.8%,-7.7,23.1µM*
COc1cc(OC)cc(-c2nc3nc(C)c(CCC(=O)Nc4cc(F)ccc4F)c(C)n3n2)c1,8.2µM*,x,x,x,x,u
CCCCCCCCN1C(=O)[C@H](CC(=O)NCC2CCCCC2)C[C@@]2(C(=O)OCC)CCCC=C12,18.4µM*,2.5%,x,-13.6%,-51.3*,20.6µM*
CCOc1ccc(C(=O)CC(C(=O)O)N2CCN(Cc3ccccc3)CC2)cc1 (stereo not given),3.66µM*,-5.9%,-26.2%,-0.1%,0.0,20.6µM*
Cc1cccc(NC(=O)c2cc(S(=O)(=O)N3CCc4ccccc43)cn2C)c1C,-18.5%,-4.6%,-10.4%,-2.6%,0.0,-19.6%
O=C1NC(=O)C(Cc2ccccc2)(c2cccnc2)N1 (stereo not given),20.5%,13.7%,-3.3%,u,13.1,-18.6%
COC(=O)[C@]12CCCCC=C1N(Cc1ccco1)C(=O)[C@H](CC(=O)N1CCSCC1)C2,-28.1%,-4.5%,x,5.2%,-6.3,-3.4%
COc1cccc(NC(=O)Nc2nccc(C)n2)c1,-0.5%,11.1%,2.51µM*,1.0%,-5.0,-20.4%
COc1cccc(-c2nc(NC3CCCC3)c3ccccc3n2)c1O,18.4µM*,u,-16.6%,u,0.0,u
O=C(NCCc1csc(-c2ccc(F)cc2)n1)c1cccc(F)c1,18.4µM*,x,x,x,x,u
Cc1ccc(C(=O)OCC(=O)Nc2ccccc2)cc1NC(=O)c1ccco1,-4.5%,-4.3%,3.5%,-5.1%,14.5,-9.3%
CSc1ccc(CN2CCN(Cc3ccc([N+](=O)[O-])cc3)CC2)cc1,20.6µM*,u,-5.8%,-28.6%,-66.7*,u

# Compound activity (PubChem BioAssay)
